Consider 17 molecules from PubChem BioAssay.

The nature of experiment [1]: binders of probe aFSTL3 on microarray, primary screen, stem cell growth factor project, biochemical, small-molecule microarray, fluorescence 635/667 (AID 1064).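 Also: measures binding of the biotinylated anti-FSTL3 antibody to printed compounds.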 Particulars: higher = more signal.
Experiment [2] in a line: binders from COS7 lysate, DM2A8 probe, primary screen, torsin A project, cell lysate, small-molecule microarray, fluorescence 635/667 (AID 1065). Particulars: higher = more signal, COS7 lysate expressing mutant human TOR1A.
A short description of experiment [3]: binders of probe aFGF2 on microarray, primary screen, stem cell growth factor project, biochemical, small-molecule microarray, fluorescence 635/667 (AID 1067).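 Also: measures binding of biotinylated aFGF2 protein to printed compounds on slides; z-score merges feature fluorescence and signal-to-noise across triplicate slides.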 Particulars: higher = more signal.
Experiment [4] is described as follows: binders of probe aFGF10 on microarray, primary screen, stem cell growth factor project, biochemical, small-molecule microarray, fluorescence 635/667 (AID 1071).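 Also: score merges 667 nm spot intensity and signal to noise from triplicate slides.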 Particulars: higher = more signal.
The target in experiment [5] is Neurogenic locus notch homolog protein 2 (Homo sapiens) (UniProt Q04721). The experiment is described as follows: Notch2 binders on small-molecule microarrays, primary screen, biochemical, small-molecule microarray, 635 nm fluorescence, stem cell growth factors (AID 1073). Particulars: Notch2 binding, higher = more signal.
Experiment [6] has as its target Pro-neuregulin-1, membrane-bound isoform (Homo sapiens) (UniProt Q02297). The experiment is described as follows: NRG1 binders on small-molecule microarrays, primary screen, psychiatric disease protein project, biochemical, small-molecule microarray, fluorescence 635/667 (AID 1075).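 Also: score combines 667 nm spot fluorescence with signal to noise.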 To be noted: NRG1 binding, 635 nm fluorescence, higher = more signal.
Experiment [7] deals with Neuregulin-1 EGF-like domain. The experiment is described as follows: binders of neuregulin-1 EGF-like domain, primary screen, biochemical, small-molecule microarray, 635 nm fluorescence (AID 1081).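 Also: binding of the protein to compounds printed on small-molecule microarray slides.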 To be noted: small-molecule microarray binding, higher = more signal.
Experiment [8] is described as follows: FRG1 promoter luciferase signal modulators, primary screen, FRG1 inhibition for FSHD, cell-based, C2C12 myotubes, firefly/Renilla luciferase, luminescence (AID 1084). Particulars: higher = more signal, called active from +8 up or from −8 down.
A short description of experiment [9]: binders of probe aFST on microarray, primary screen, stem cell growth factor project, biochemical, small-molecule microarray, fluorescence 635/667 (AID 1086).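 Also: score merges 667 nm fluorescence with signal-to-noise of each printed compound spot.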 To be noted: higher = more signal.
Experiment [10] can be described thus: binders of probe aHhip on microarray, primary screen, stem cell growth factor project, biochemical, small-molecule microarray, fluorescence 635/667 (AID 1087).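 Also: score merges spot fluorescence at 667nm with spot signal to noise ratio.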 Particulars: higher = more signal.

The source made the active and inactive calls.

Pro-neuregulin-1, membrane-bound isoform (Homo sapiens), sequence (Q02297 whole entry, looked up, the tested form may be a part, canonical isoform): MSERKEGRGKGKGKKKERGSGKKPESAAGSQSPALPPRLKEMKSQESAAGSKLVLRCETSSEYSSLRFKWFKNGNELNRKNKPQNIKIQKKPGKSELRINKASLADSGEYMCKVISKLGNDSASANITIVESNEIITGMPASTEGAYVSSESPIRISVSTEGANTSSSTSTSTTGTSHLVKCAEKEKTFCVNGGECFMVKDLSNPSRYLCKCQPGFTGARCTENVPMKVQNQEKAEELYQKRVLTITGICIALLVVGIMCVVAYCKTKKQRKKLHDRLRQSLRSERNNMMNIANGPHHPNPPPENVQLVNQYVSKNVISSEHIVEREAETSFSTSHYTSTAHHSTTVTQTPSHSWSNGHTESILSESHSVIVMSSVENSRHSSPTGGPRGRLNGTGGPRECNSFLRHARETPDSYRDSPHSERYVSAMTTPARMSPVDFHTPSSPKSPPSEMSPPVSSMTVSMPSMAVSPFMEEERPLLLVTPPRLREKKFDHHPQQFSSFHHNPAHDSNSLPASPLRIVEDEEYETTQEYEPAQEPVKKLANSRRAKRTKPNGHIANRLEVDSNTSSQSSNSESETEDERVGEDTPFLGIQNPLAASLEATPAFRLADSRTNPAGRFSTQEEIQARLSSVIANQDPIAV
Neurogenic locus notch homolog protein 2 (Homo sapiens), sequence (Q04721 whole entry, looked up, canonical isoform): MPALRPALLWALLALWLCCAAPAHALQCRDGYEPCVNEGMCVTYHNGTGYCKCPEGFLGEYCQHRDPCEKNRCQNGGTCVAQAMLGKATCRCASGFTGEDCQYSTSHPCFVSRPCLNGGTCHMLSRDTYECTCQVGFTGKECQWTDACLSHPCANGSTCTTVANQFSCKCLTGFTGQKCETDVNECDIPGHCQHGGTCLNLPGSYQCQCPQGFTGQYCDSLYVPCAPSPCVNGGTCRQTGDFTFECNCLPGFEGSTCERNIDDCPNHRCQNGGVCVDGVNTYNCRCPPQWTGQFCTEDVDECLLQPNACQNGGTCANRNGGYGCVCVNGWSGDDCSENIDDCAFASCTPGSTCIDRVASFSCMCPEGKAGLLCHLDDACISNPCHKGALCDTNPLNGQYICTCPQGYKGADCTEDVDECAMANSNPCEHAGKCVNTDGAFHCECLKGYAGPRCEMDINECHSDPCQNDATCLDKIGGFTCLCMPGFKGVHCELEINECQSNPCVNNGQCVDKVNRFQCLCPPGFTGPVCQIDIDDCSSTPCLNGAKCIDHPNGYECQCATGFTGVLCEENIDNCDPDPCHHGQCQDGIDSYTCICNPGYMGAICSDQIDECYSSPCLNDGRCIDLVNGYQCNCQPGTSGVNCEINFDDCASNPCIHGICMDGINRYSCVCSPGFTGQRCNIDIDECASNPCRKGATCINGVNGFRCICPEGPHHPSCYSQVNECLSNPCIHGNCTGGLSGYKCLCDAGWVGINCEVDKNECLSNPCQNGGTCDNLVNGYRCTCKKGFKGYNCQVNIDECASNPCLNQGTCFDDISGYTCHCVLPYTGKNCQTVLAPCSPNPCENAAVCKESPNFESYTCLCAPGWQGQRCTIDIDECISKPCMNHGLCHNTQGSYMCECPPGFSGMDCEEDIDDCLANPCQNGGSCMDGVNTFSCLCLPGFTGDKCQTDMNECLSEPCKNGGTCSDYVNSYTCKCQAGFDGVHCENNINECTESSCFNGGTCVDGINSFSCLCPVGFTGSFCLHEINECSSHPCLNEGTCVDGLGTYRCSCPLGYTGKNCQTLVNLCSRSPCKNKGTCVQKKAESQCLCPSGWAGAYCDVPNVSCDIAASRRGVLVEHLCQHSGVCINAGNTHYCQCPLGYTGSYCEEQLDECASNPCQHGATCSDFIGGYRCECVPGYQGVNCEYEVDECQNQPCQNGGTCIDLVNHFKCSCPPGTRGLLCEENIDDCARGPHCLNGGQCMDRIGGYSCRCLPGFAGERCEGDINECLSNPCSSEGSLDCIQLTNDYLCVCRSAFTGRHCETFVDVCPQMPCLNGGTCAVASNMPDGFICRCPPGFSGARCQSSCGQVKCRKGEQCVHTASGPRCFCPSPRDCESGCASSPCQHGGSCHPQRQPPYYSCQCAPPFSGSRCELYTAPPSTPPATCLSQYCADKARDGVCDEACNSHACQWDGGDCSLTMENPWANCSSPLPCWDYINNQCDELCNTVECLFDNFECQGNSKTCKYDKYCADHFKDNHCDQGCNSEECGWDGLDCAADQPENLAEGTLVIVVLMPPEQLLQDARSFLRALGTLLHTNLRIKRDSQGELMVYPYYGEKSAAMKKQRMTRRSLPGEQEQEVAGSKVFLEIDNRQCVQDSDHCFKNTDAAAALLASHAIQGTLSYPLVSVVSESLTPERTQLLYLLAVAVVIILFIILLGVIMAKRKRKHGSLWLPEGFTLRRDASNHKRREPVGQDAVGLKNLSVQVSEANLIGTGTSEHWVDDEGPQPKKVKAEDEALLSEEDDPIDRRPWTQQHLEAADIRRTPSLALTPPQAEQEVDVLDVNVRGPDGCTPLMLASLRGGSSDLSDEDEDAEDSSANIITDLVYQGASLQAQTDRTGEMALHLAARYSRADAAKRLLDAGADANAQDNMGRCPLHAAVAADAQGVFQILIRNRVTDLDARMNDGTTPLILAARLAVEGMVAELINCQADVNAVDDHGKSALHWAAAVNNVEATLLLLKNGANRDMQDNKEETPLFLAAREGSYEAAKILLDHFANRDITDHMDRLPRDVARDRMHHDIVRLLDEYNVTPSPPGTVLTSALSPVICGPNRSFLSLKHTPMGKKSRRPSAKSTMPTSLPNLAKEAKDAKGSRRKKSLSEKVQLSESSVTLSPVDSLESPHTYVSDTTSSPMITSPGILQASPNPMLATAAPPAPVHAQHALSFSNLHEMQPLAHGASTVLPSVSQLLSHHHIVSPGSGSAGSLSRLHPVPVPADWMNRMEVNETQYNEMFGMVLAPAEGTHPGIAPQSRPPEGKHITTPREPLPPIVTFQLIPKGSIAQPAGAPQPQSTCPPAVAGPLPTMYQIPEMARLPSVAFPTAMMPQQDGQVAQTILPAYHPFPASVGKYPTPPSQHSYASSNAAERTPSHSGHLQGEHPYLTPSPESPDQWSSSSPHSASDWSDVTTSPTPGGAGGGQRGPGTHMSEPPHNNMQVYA

With `COCCOC(=O)N1C(=O)[C@@]2(c3cc(C#CC4(O)CCCCCC4)ccc31)[C@H](c1ccc(O)cc1)N1[C@H](c3ccccc3)[C@H](c3ccccc3)OC(=O)[C@H]1[C@@H]2C(=O)N1CCN(c2ncccn2)CC1`, the composite z-score in experiment [1] is -0.133; in experiment [2] it was 0.837; in experiment [3], 0.0702; in experiment [4], 0.292; in experiment [5], 0.895; in experiment [6] it was 1.33. The composite z-score in experiment [7] worked out at 1.24; in experiment [9], 0.756; in experiment [10], 0.132. Also, the z-score in experiment [8] is 0.821 (inactive).
In the case of `CC[C@@H]1O[Si](C(C)C)(C(C)C)c2c1cc(-c1cc(C)c(OC)c(C)c1)nc2-c1ccc(Oc2ccccc2)cc1`, the composite z-score in [1] was -0.119; in [2], -0.259; in experiment [3], -0.0881; in experiment [4], -0.0323; in experiment [5], 0.0131; in [6] it was 0.437. The composite z-score is -0.595 in [7], -0.0965 in [9] and 0.0808 in experiment [10]. In addition, the z-score in experiment [8] was 0.838 (inactive).
As to `COCCCNC(=O)[C@@H]1c2ccccc2C(=O)N(C(C)C)[C@H]1c1ccc(CO)cc1`, the composite z-score was 0.312 in [1]; 0.355 in experiment [2]; -0.051 in [3]; -0.373 in experiment [4]; 0.0446 in experiment [5]; 0.576 in experiment [6]. The composite z-score was 0.763 in experiment [7], 0.0241 in experiment [9] and -0.249 in experiment [10]. Also, in experiment [8], the z-score is -0.215 (inactive).
For `CCCC=C(CCC)[C@@H](NS(=O)(=O)c1ccc(C(F)(F)F)cc1)c1ccccc1`, the composite z-score was -0.0179 in [1]; -0.0296 in experiment [2]; 0.143 in experiment [3]; -0.0601 in experiment [4]; 0.0998 in [5]; -0.152 in experiment [6]. Moreover, the composite z-score stood at 0.428 in experiment [7], 0.302 in experiment [9] and 0.37 in [10]. Besides, the z-score in [8] was 1.75 (inactive).
Turning to `COC(=O)[C@@]1(Cc2ccc(F)cc2)[C@H]2c3cc(C(=O)N(C)C)n(CCc4ccc(OC)c(Br)c4)c3C[C@H]2CN1C(=O)c1ccccc1`, the composite z-score was 0.859 in [1]; -0.694 in experiment [2]; 0.361 in experiment [3]; 0.675 in [4]; 0.716 in [5]; 0.988 in experiment [6]. The composite z-score in [7] amounted to 1.29; in [9], 1.48; in experiment [10] it was 0.424. Besides, the z-score in experiment [8] was 3.92 (inactive).
Take `CC(C)(C)OC(=O)COc1cccc(C(=O)CCN2CCOCC2)c1`: the composite z-score in experiment [1] was 1.39; in experiment [2], 0.262; in experiment [3] it was -0.0741; in experiment [4], -0.459; in [5], -0.742; in experiment [6], 0.359. Besides, the composite z-score in experiment [7] was 0.187; in experiment [9] it was 0.482; in experiment [10] it was -0.243. Moreover, the z-score in [8] was 1.57 (inactive).
As to `COc1cc(NN2C(C(O)c3cc(OC)c(OC)c(OC)c3)C=CC3C(=O)N(C)C(=O)C32)cc(OC)c1OC` (stereo not given), the composite z-score was -0.0324 in [1]; 0.427 in experiment [2]; -0.0613 in [3]; 0.899 in experiment [4]; 1.34 in experiment [5]; 1.98 in experiment [6]. Besides, the composite z-score in [7] turned out to be 1.23; in experiment [9], 0.572; in [10] it was 0.12. In experiment [8], the z-score was 0.78 (inactive).
`CO[C@H]1O[C@H](CO)[C@@H](OC(=O)Nc2ccc(Br)cc2)[C@@H]2OC(=O)[C@@H](Cc3ccccc3)C/C=C/C[C@H](Cc3ccccc3)C(=O)O[C@@H]12`: the composite z-score in experiment [1] is -0.159; in experiment [2] it was 1.01; in experiment [3], -0.07; in experiment [4], 0.79; in experiment [5], 1.15; in experiment [6] it was 1.25. For the same molecule, the composite z-score in [7] is 1.09; in experiment [9] it was 0.0279; in experiment [10], -0.0645. For the same molecule, the z-score in experiment [8] was 0.147 (inactive).
On to `C=CCNC(=O)[C@@H]1[C@H]2C(=O)O[C@H](c3ccccc3)[C@H](c3ccccc3)N2[C@H](c2ccc(O)cc2)[C@@]12C(=O)N(C(=O)OCCOC)c1ccc(C#CC3=CCCCC3)cc12`, for which the composite z-score was -0.254 in experiment [1]; 0.467 in experiment [2]; -0.021 in experiment [3]; 0.512 in experiment [4]; 0.761 in experiment [5]; 1 in [6]. The composite z-score was determined as 1.17 in experiment [7], 0.668 in [9] and 0.951 in experiment [10]. In addition, in experiment [8], the z-score is 0.816 (inactive).
As for `Cc1ccc(N2C(=O)c3ccccc3[C@@H](C(=O)NCCCN(C)C)[C@@H]2c2ccc(CO)cc2)nc1`, the composite z-score is 1.36 in experiment [1]; -0.538 in [2]; 0.111 in experiment [3]; -0.533 in [4]; -0.854 in experiment [5]; 1.02 in experiment [6]. Also, the composite z-score in [7] was 1.44; in experiment [9], 0.282; in experiment [10], -0.757. For the same molecule, the z-score in [8] was 0.298 (inactive).
On to `O=C1C2C=CC(C(O)c3ccco3)N(Nc3ccccc3F)C2C(=O)N1c1ccccc1` (stereo not given), for which the composite z-score in experiment [1] is -0.111; in [2] it was -0.501; in experiment [3] it was 0.134; in experiment [4], 0.458; in experiment [5], 1.02; in experiment [6], 1.32. Further, the composite z-score was 0.894 in experiment [7], 0.931 in experiment [9] and -0.173 in [10]. The z-score in [8] is 0.793 (inactive).
For the molecule `CCCNC(=O)[C@@H]1c2ccccc2C(=O)N(Cc2ccc(OC(F)(F)F)cc2)[C@H]1c1ccc(CO)cc1`, the composite z-score was 0.193 in experiment [1]; -0.392 in experiment [2]; 0.0295 in [3]; 0.0505 in experiment [4]; 0.634 in experiment [5]; 0.33 in [6]. Further, the composite z-score was 1.24 in [7], 0.0347 in experiment [9] and -0.0237 in [10]. Moreover, in [8], the z-score is -1.88 (inactive).
`NCCCCCNC(=O)[C@H]1C[C@H]2C(=O)N3CCC[C@H]3C(=O)N2[C@H]1c1cccc(OCCO)c1`: the composite z-score in experiment [1] was 1.46; in [2] it was 0.161; in [3] it was -0.0448; in experiment [4], 0.179; in experiment [5], -0.0052; in experiment [6] it was 1.52. Further, the values for the composite z-score in experiment [7], in experiment [9] and in [10] were 1.43, 0.534 and 0.0873, respectively. In experiment [8], the z-score is 1.91 (inactive).
With `C=CCNC(=O)[C@@H]1[C@H]2C(=O)O[C@H](c3ccccc3)[C@H](c3ccccc3)N2[C@H](c2ccccc2OCCO)[C@@]12C(=O)N(C(=O)OCCOC)c1ccc(C#CC3(O)CCCCCC3)cc12`, the composite z-score in [1] is -0.249; in experiment [2], 0.356; in experiment [3] it was -0.0004; in experiment [4], 0.427; in experiment [5], 1.14; in experiment [6], 1.16. The values for the composite z-score in [7], in experiment [9] and in experiment [10] were 1.14, 0.771 and -0.0994, respectively. In [8], the z-score is -0.257 (inactive).
For `COCCOC(=O)N1C(=O)[C@@]2(c3ccccc31)[C@H](C(=O)NC[C@H](O)c1ccccc1)[C@H]1C(=O)O[C@H](c3ccccc3)[C@H](c3ccccc3)N1[C@@H]2c1ccc(O)cc1`, the composite z-score was -0.19 in [1]; 0.23 in [2]; 0.0017 in experiment [3]; 0.941 in experiment [4]; 1.55 in [5]; 0.57 in experiment [6]. For the same molecule, the composite z-score came to 1.25 in [7], 0.839 in [9] and 0.689 in [10]. The z-score in experiment [8] was -0.677 (inactive).
In the case of `COC(=O)[C@@]1(Cc2ccccc2)[C@H]2c3cc(C(=O)N(C)C)n(Cc4ccc(C)o4)c3C[C@H]2CN1C(=O)c1ccccc1`, the composite z-score in experiment [1] was 1.97; in experiment [2], 0.6; in experiment [3], 0.632; in [4] it was 0.685; in experiment [5] it was 1.36; in [6] it was 1.47. The composite z-score in experiment [7] was 1.15; in experiment [9], 1.91; in experiment [10], 0.414. Moreover, the z-score in experiment [8] was 0.495 (inactive).
Consider `COc1ccc([Si](C)(C)[C@@H]2[C@@H](CCO)O[C@]3(C(=O)N(Cc4ccccc4)c4ccc(NC(=O)[C@H](C)O)cc43)[C@H]2C)cc1`, for which the composite z-score in experiment [1] was -0.441; in experiment [2], 0.383; in experiment [3] it was -0.0505; in experiment [4] it was 0.8; in [5], 1.23; in experiment [6] it was 1.13. Moreover, the composite z-score in [7] came to 1.13; in experiment [9] it was 0.559; in [10] it was 0.162. The z-score in [8] was -3.84 (inactive).
